Where “and” joins values, the source holds several entries; their conditions need not be identical. Identical values can stand only once. Records with an inconclusive call do not appear. A structure can be active in one record and inactive in another. Calls of active or inactive are those of the source. Unless noted, the call rests on the fitted dose curve; in most records, active means well fitted curve in the direction sought with a large enough effect; inconclusive means small, poorly fitted or top-dose-only effect, or another doubt; inactive means no such curve, though single readings can be large; an effect the other way counts as inactive or inconclusive. Where only a bound is given, the exact number is not on record here.

Our source for the Potency, outcome and activity change, negative = inhibition values is PubChem BioAssay (NCATS).

Test [1] concerns the target Cytochrome P450 1A2 (Homo sapiens) (UniProt P05177). The test can be described thus: p450-cyp1a2 (AID 410; calls by dose curve; further: potency means the concentration at half of the fitted maximal effect;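 on activity change, negative = inhibition: -100% = full effect of reference inhibitor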). To be noted: recombinant CYP1A2, luciferin-ME demethylation, luminescence; series mostly up to 57 µM. In short, it runs like this:
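Luminescent readout of luciferin formed from Luciferin-ME by human CYP1A2; data normalized against complete inhibition by 57 uM furafylline. Enzyme 20nM, substrate 100uM at Km, 100mM KPO4 buffer, 60 min reaction at room temperature.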

In test [2] the target is Glucocorticoid receptor (Homo sapiens) (UniProt P04150). Nature of the test: GR-GFP Redistribution (AID 450;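 active means compounds whose dose series gives a full or clear partial fitted curve of increased nuclear translocation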; further: potency means the concentration at half of the fitted maximal effect). To be noted: U2OS GR-GFP nuclear translocation, laser cytometry, 2 h.
Test [3] shares this target. The test can be described thus: GR-EFC Redistribution (AID 451; calls by dose curve; further: potency means the concentration at half of the fitted maximal effect). To be noted: CHO-K1 GR-EFC translocation, beta-gal luminescence, 2 h. A digest of the protocol: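 Translocation of GR-ED fusion to nuclear EA restores b-gal, read by luminescence after 1 h room-temperature detection. Engineered CHO-K1 biosensor cells, 1,000/well, exposed 2 h at 37 C to titrations up to 46 uM final.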

For test [4], the target named is Mitogen-activated protein kinase 10 (Mus musculus) (UniProt Q61831). The test can be described thus: JNK3 AlphaScreen Assay (AID 530; active means well fitted curve in either direction with a large enough effect, not every such curve was filed as active;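 further: kinase came from lysate of stimulated human HepG2 cells; signal reports phosphorylation of biotinylated GST-cJun 1-79 at Ser73 with 10 µM ATP; on the % scale 0 is the no-effect control and ±100 the full control effect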). To be noted: JNK3 lysate, c-Jun phosphorylation; series mostly up to 57.1 µM. A digest of the protocol: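 Compound titrations were preincubated 15 minutes at room temperature with substrate, antibody and pre-activated JNK3-containing HepG2 lysate. Reactions were started with 10 uM ATP and stopped with EDTA-containing bead buffer for AlphaScreen detection.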
(In general: Bead proximity is the source of the signal in Alpha formats.)

Test [5] deals with 3',5'-cyclic-AMP phosphodiesterase 4B (Homo sapiens) (UniProt Q07343). The test can be described thus: qHTS Assay for Inhibitors of PDE-IV (AID 607; active means well fitted activation curve with a large enough effect in the main read-out, with a control signal flat, not every such curve was filed as active; further: % of control where 0% means no effect). The note with it: HEK293 ACTOne CNG channel cells, membrane potential fluorescence; series mostly up to 22.9 µM. In short, it runs like this:
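Live HEK293 cells with a modified cyclic nucleotide-gated (CNG) channel report intracellular cAMP via membrane-potential dye fluorescence (ex 535/em 590 nm). Endogenous PDE-IV was targeted. Compounds were tested at up to 22.9 uM final; RO 20-1724 100 uM served as control.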
In general terms: Quantitative high-throughput screening tests each substance at several concentrations.

Test [6] deals with Ubiquitin carboxyl-terminal hydrolase 1 (Homo sapiens) (UniProt O94782). Nature of the test: Inhibitors of USP1/UAF1: Pilot qHTS (AID 504865).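 Further: rhodamine fluorescence freed from ubiquitin-rhodamine substrate followed over time; top concentration of the series differs between compounds; on the % scale 0 is the no-effect control and ±100 the full control effect; nearly all actives have a fitted effect of over 35% in size.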 To be noted: purified USP1/UAF1, Ub-rhodamine cleavage fluorescence; series mostly up to 114 µM. In short, it runs like this: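 Deubiquitinase activity followed as kinetic rhodamine fluorescence release from 150 nM Ub-Rho. 1 nM USP1/UAF1 with compound, after 15 min room-temperature preincubation, in HEPES pH 7.8 buffer containing TCEP, EDTA, BSA and Tween-20.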

Test [7] deals with Zika virus NS2B-NS3 protease. The test can be described thus: Primary screen GU AMC qHTS for Zika virus inhibitors (AID 1347154). Further: nearly all actives have a fitted effect of over 70% in size. Further: potency means the concentration at half of the fitted maximal effect.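 On activity change, negative = inhibition: 0% = no-inhibitor control and -100% = no-enzyme control.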 The note with it: Zika NS2B-NS3 unlinked protease, AMC fluorogenic substrate; series mostly up to 54.1 µM. A digest of the protocol:
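Fluorogenic AMC-substrate cleavage by noncovalent NS2B-NS3 protease complex (25 nM, pH 8.0 Tris buffer with Tween 20) followed for 15 minutes at room temperature (~20% conversion). Percent inhibition from ex340/em450 signal change, fitted by 4-parameter Hill equation.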

A short description of test [8]: Primary qHTS for small molecule stabilizers of the endoplasmic reticulum resident proteome: Secreted ER Calcium Modulated Protein (SERCaMP) assay (AID 1508630). Further: on the % scale 0 is the no-effect control and ±100 the full control effect. To be noted: SH-SY5Y GLuc-SERCaMP (Gaussia luciferase released on ER calcium loss) secretion, thapsigargin, luminescence; series mostly up to 38.4 µM. In short, it runs like this:
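GLuc-SERCaMP-expressing SH-SY5Y cells, pretreated 16 h with compound, are challenged with thapsigargin to empty ER calcium stores; after 4 h, coelenterazine is added directly to the medium and luminescence is imaged.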

Test [9] in a line: NFAT Signaling Pathway (AID 444; active means well fitted curve in either direction with a large enough effect, not every such curve was filed as active;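 further: carbachol stimulus at about its EC50 of 1 µM final; on the % scale 0 is the no-effect control and ±100 the full control effect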). The note with it: Jurkat NFAT-bla M1, carbachol, beta-lactamase ratio, 5 h. In short, it runs like this: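 Read-out: CCF4 FRET ratio (460 nm/530 nm) after 1 h RT dye loading, used for %activity and AC50 from titration series. Cells: Jurkat NFAT-β-lactamase/M1 line, treated with compound plus 1 uM carbachol for 5 h, 37 °C.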
The nature of test [10]: Stat Signaling Pathway (AID 446; active means well fitted curve in either direction with a large enough effect, not every such curve was filed as active;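 further: ME-180 cervical cancer cells given 40 pM IL-6 alongside compound; SIE-controlled beta-lactamase reporter measured as 460/530 nm FRET emission ratio; on the % scale 0 is the no-effect control and ±100 the full control effect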). To be noted: ME-180 (cervical carcinoma) SIE beta-lactamase reporter, IL-6 stimulated, 5 h; series mostly up to 38 µM. In short, it runs like this: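 IL-6/STAT signaling read in ME-180 cells via an SIE beta-lactamase reporter. Stimulus was 40 pM IL-6 (its AC50) for 5 hrs, so both activation and inhibition register.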
Test [11] has as its target Guanine nucleotide-binding protein G(i) subunit alpha-1 (Homo sapiens) (UniProt P63096). The test can be described thus: qHTS Assay for Inhibitors of RGS12 GoLoco Motif Activity (Green Fluorophore) (AID 879).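 Further: 0% = labeled peptide with Gαi1 and full inhibition = labeled peptide alone without protein; negative values mean loss of peptide binding seen as reduced polarization.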 The note with it: Galphai1/FITC-RGS12 GoLoco peptide, fluorescence polarization; series mostly up to 57.1 µM. A digest of the protocol: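 Fluorescence polarization assay: 50 nM Gαi1 with 10 nM FITC-labeled RGS12 GoLoco peptide in 10 mM Tris pH 7.5, 150 mM NaCl, 0.1 mM GDP, 0.05% NP40, 10 min at room temperature with compound.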

Test [12] concerns the target Muscarinic acetylcholine receptor M1 (Rattus norvegicus) (UniProt P08482). Nature of the test: qHTS Assay for Antagonists of Acetylcholine Muscarinic M1 Receptor: Measurement of IP-One Response (AID 944). Further: nearly all actives have a fitted effect of over 75% in size. To be noted: CHO-M1 cells, IP-One HTRF, antagonist mode; series mostly up to 46.1 µM. A digest of the protocol: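 M1-CHO (rat), 2000 cells/well, overnight recovery; cpd 10 min; carbachol EC80 (200 nM), 30 min, HEPES buffer + 50 mM LiCl pH 7.4; IP-One HTRF, Ex 337, Em 620/665 nm.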

In test [13] the target is Pyruvate kinase (Leishmania mexicana) (UniProt Q27686). The test can be described thus: qHTS Validation Assay for Inhibitors of Leishmania Mexicana Pyruvate Kinase (AID 945).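 Further: 0% = DMSO only neutral control wells.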 To be noted: purified L. mexicana pyruvate kinase, enzyme activity, E451W mutant enzyme; series mostly up to 57.5 µM. In short, it runs like this:
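Mutant LmPYK (E451W), 0.2 nM, plus 0.5 mM PEP and 0.1 mM ADP in 50 mM imidazole pH 7.2 containing 0.01% Tween 20 and 0.05% BSA. Incubated 1 h at room temperature; luminescence via PKLight, normalized to DMSO.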

Test [14] concerns the target Pyruvate kinase PKM (Homo sapiens) (UniProt P14618). Nature of the test: qHTS Assay for Activators of Human Muscle Pyruvate Kinase (AID 954; active means well fitted curve in the direction sought with a large enough effect, not every such curve was filed as active;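 further: 0% = uninhibited enzyme and -100% = no enzyme or full thiadiazolimine inhibition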). The note with it: purified human muscle pyruvate kinase, luciferase-coupled luminescence, 1 h; series mostly up to 57.5 µM. A digest of the protocol:
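Enzyme was run at intermediate activity so both inhibitors and activators could be detected. ATP formed from ADP and PEP by 0.1 nM human PKM2 during a 1 h room-temperature incubation was quantified by coupled luciferase luminescence.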

Test [15] addresses Alpha-galactosidase (Coffea arabica) (UniProt Q42656). The test can be described thus: Counterscreen for Glucocerebrosidase Inhibitors: qHTS Assay for Coffee Bean alpha-Galactosidase at pH 4.5 (AID 957).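 Further: plate controls were enzyme alone for no effect and no enzyme for full effect.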 The note with it: purified coffee bean alpha-galactosidase, fluorogenic substrate; series mostly up to 76.9 µM. A digest of the protocol: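 Coffee bean alpha-galactosidase 2 nM, substrate 4-MU-alpha-Gal 80 uM, pH 4.5 citrate/Tween-20, 20 min RT. Cpd titration 0.7 nM–77 uM. Stop pH 10, fluorescence 365/440 nm; Hill-equation AC50.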
Background: The purpose of a counterscreen is to sort out artefacts and off-target activity.

The target in test [16] is Alpha-galactosidase A (Homo sapiens) (UniProt P06280). Nature of the test: Counterscreen for Glucocerebrosidase Inhibitors: qHTS Assay for Human alpha-Galactosidase at pH 4.5 (AID 992). Further: 0% is about no effect. To be noted: purified enzyme, fluorogenic substrate; series mostly up to 76.9 µM. A digest of the protocol:
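Read-out is 4-methylumbelliferone fluorescence (365 nm excitation, 440 nm emission) after a pH 10 NaOH/glycine stop. Reactions held 2 nM enzyme and 80 uM substrate at pH 4.5 for 20 min at room temperature.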

In test [17] the target is alpha-glucosidase (Oryza sativa, rice) (UniProt Q653V4). The test can be described thus: Counterscreen for Glucocerebrosidase Inhibitors: qHTS Assay for Rice alpha-Glucosidase at pH 5.0 (AID 997).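 Further: 0% = full activity with enzyme and -100% = basal without enzyme.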 The note with it: rice alpha-glucosidase enzyme activity; series mostly up to 76.9 µM. In short, it runs like this:
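Rice alpha-glucosidase (4 nM final) with 400 uM 4-methylumbelliferyl-alpha-D-glucopyranoside in citrate buffer pH 5.0, 20 min at room temperature, stopped at pH 10; fluorescence 365/440 nm, compounds 0.7 nM–77 uM, AC50 from Hill fits.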

Test [18] addresses Alpha-galactosidase (Coffea arabica) (UniProt Q42656). The test can be described thus: Counterscreen for Glucocerebrosidase Inhibitors: qHTS Assay for Coffee Bean alpha-Galactosidase at pH 5.9 (AID 998).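 Further: plate controls were uninhibited enzyme for no effect and no-enzyme basal signal for full effect.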 To be noted: coffee bean alpha-galactosidase enzyme assay; series mostly up to 76.9 µM. A digest of the protocol: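 Compounds were titrated from 0.7 nM to 77 uM against green coffee bean alpha-galactosidase (2 nM) using 80 uM fluorogenic 4-methylumbelliferyl substrate. After 20 min at room temperature, reactions were stopped at pH 10 and read by fluorescence.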

Test [19] concerns the target DNA dC->dU-editing enzyme APOBEC-3G (Homo sapiens) (UniProt Q9HC16). The test can be described thus: qHTS for inhibitors of Vif-A3G interactions: Validation (AID 588379). Further: 0% is about no effect. The note with it: Vif-A3G protein interaction assay; series mostly up to 46.1 µM. In short, it runs like this:
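HeLa cells stably expressing Vif and A3G-eYFP, 700 cells/well, incubated overnight at 37 deg C, then exposed to compound overnight at 37 deg C. Inhibition of Vif-mediated degradation read as increased yellow fluorescence (Ex 488/Em 500-530) by laser-scanning cytometry.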

Alpha-galactosidase (Coffea arabica), sequence (Q42656 whole entry, looked up): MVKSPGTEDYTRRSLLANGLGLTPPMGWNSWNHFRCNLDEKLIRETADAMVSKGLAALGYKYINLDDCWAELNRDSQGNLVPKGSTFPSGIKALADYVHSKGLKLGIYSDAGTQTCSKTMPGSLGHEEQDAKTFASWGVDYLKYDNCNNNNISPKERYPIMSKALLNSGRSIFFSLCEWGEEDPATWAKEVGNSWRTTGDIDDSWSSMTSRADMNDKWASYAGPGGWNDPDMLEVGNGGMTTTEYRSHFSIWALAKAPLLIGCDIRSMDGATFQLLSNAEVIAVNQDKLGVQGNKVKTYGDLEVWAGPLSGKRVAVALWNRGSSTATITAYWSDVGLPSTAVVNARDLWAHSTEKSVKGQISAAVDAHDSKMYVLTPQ
Cytochrome P450 1A2 (Homo sapiens), sequence (P05177 whole entry, looked up): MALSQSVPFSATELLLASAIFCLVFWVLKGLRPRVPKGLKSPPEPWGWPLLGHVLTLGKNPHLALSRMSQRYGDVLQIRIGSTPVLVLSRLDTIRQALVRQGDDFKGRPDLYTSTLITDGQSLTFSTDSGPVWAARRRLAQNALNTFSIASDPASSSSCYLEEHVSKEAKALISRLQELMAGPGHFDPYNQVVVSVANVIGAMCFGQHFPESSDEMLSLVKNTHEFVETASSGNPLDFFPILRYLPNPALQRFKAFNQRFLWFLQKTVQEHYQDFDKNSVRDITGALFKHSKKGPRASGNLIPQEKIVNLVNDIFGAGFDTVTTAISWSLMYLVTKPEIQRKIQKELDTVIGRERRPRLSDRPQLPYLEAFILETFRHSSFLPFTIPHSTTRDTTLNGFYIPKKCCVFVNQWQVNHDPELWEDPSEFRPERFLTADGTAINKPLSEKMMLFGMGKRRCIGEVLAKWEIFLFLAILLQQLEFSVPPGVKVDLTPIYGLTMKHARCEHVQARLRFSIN
DNA dC->dU-editing enzyme APOBEC-3G (Homo sapiens), sequence (Q9HC16 whole entry, looked up): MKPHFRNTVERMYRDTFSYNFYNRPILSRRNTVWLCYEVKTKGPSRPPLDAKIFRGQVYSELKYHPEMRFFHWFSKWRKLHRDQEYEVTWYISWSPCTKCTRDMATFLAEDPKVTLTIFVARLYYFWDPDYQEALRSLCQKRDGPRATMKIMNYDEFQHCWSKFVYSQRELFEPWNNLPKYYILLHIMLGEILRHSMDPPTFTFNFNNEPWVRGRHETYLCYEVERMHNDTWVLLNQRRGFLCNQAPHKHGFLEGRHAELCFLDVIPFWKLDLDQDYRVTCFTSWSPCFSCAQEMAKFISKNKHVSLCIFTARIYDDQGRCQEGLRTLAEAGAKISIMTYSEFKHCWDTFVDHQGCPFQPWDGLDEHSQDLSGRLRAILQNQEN
Glucocorticoid receptor (Homo sapiens), sequence (P04150 whole entry, looked up, the tested form may be a part): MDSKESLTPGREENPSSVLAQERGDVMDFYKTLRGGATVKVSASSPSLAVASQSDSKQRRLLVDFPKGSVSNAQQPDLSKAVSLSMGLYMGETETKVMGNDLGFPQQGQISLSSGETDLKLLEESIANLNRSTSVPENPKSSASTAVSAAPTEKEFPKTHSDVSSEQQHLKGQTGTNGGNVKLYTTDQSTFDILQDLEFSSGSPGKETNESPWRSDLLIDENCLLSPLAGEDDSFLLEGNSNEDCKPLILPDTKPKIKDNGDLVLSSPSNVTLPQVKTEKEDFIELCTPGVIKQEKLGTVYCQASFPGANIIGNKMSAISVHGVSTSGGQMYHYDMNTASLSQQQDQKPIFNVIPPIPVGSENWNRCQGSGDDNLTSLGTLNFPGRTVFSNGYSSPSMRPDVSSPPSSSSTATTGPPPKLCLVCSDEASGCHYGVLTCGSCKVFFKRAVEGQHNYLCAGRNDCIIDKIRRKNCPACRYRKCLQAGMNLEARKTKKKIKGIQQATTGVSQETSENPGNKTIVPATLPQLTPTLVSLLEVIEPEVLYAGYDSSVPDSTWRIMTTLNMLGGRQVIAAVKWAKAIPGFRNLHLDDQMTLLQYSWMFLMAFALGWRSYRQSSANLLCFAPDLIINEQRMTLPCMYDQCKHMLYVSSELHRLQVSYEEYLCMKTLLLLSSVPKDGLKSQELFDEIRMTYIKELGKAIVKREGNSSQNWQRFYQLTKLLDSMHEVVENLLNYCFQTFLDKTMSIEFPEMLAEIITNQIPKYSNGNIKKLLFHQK
3',5'-cyclic-AMP phosphodiesterase 4B (Homo sapiens), sequence (Q07343 whole entry, looked up): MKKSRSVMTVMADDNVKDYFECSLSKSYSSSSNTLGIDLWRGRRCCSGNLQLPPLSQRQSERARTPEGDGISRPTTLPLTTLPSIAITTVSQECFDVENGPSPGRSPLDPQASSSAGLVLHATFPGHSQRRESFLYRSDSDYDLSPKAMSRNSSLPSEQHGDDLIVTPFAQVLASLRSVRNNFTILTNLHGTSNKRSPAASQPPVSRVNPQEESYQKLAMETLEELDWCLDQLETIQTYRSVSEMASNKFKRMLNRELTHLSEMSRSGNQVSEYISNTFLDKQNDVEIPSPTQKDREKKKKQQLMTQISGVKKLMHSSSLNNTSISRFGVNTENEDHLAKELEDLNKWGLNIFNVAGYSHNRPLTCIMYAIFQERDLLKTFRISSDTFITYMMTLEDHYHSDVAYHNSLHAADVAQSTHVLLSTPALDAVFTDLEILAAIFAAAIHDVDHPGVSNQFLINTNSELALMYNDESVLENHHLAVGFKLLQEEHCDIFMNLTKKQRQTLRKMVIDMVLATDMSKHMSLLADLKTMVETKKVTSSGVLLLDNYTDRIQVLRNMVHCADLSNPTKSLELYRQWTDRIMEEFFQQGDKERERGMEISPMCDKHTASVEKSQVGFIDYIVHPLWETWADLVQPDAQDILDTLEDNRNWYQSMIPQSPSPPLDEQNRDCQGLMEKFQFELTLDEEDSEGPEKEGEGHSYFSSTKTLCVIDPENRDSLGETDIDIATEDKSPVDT
Guanine nucleotide-binding protein G(i) subunit alpha-1 (Homo sapiens), sequence (P63096 whole entry, looked up): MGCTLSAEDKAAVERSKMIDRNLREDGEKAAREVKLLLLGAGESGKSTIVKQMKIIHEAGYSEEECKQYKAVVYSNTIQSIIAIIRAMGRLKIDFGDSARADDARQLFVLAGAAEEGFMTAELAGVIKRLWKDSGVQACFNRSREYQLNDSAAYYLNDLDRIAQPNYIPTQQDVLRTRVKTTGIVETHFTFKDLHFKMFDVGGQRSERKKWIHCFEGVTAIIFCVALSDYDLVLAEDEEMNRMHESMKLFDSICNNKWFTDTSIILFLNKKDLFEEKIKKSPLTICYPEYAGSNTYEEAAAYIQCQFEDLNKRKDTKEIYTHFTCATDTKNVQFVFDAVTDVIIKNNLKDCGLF
Muscarinic acetylcholine receptor M1 (Rattus norvegicus), sequence (P08482 whole entry, looked up): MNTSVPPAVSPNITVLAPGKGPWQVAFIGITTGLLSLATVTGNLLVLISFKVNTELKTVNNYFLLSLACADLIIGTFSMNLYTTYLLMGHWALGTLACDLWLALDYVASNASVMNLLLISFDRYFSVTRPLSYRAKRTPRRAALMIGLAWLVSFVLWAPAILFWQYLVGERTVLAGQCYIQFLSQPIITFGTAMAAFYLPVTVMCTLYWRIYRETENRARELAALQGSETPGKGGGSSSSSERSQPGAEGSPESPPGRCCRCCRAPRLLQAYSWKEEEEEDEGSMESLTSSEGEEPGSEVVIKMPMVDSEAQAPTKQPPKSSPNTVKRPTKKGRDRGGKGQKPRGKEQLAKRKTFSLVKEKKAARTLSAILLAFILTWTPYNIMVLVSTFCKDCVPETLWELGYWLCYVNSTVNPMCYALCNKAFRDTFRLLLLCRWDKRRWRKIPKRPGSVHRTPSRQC
Alpha-galactosidase A (Homo sapiens), sequence (P06280 whole entry, looked up): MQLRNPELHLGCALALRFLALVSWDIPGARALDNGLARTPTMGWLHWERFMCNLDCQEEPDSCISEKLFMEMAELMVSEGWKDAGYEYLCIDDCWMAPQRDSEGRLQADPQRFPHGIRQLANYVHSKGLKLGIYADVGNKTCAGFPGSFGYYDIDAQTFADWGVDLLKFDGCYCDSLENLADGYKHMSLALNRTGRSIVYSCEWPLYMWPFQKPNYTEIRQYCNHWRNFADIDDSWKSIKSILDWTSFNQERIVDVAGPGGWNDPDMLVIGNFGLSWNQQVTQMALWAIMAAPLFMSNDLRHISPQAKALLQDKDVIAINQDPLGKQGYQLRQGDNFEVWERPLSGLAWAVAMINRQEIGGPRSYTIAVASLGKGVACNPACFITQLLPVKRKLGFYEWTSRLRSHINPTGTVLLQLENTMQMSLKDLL
Ubiquitin carboxyl-terminal hydrolase 1 (Homo sapiens), sequence (O94782 whole entry, looked up): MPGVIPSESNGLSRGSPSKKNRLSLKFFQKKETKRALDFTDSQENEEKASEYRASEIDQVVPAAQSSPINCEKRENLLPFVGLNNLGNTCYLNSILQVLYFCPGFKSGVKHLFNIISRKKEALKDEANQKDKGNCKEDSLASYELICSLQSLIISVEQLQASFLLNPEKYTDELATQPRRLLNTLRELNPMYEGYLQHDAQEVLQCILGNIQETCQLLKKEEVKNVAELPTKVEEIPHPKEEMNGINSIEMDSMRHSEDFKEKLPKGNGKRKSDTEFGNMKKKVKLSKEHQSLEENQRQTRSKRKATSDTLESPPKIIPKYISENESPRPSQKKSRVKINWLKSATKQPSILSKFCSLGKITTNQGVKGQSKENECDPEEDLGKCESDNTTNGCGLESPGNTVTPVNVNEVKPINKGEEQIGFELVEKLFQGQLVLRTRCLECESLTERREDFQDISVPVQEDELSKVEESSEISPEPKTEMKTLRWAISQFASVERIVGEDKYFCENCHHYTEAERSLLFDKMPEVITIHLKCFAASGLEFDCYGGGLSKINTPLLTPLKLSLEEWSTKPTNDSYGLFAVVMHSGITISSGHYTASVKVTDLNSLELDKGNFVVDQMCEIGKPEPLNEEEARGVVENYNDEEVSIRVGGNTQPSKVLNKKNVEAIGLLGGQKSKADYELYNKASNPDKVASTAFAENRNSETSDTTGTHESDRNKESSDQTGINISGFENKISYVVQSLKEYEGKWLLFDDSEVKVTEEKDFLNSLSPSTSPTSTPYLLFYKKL

`CC1=C(O)C(=O)[C@H]2O[C@@H]2C1=O`: the Potency result in test [1], in test [5], in test [6], in test [7] and in test [8] was “inactive” each time. The Potency in test [2] and in [3] was > 46 µM (inactive) each time. The call in test [4] was inactive.

Turning to `COC(=O)N1CCN(C(=O)Cc2ccc(Cl)c(Cl)c2)[C@H](CN2CCCC2)C1`, the Potency result in [1], in test [5], in test [12], in test [19], in test [7] and in test [8] was “inactive” throughout. Further, the activity change, negative = inhibition in test [9] (at 38 µM (top of the series)) is -16% (inactive). Moreover, the result in [10], in test [11], in test [13], in test [14], in [15] and in test [16] was inactive. For the same molecule, the molecule was classed as inactive in [17] and in [18]. Also, the Potency in test [2] is > 46 µM (inactive) and 1.28 µM (active).

As to `CC[C@@H](CO)NC(=O)[C@H]1C=C2c3cccc4[nH]cc(c34)C[C@H]2N(C)C1`, the Potency is > 46 µM (inactive) in test [2], > 46 µM (inactive) in test [3] and 29.9 µM (active) in test [7]. Also, the Potency result in test [5], in test [19] and in [8] was “inactive” throughout.

Regarding `CC(C)(c1ccc(OCC2CO2)cc1)c1ccc(OCC2CO2)cc1` (stereo not given), the Potency entry in test [7] and in test [8] was “inactive” throughout.

On to `O=C1CC[C@@]2(O)[C@H]3Cc4ccc(O)c5c4[C@@]2(CCN3CC2CC2)[C@@H]1O5`, for which the activity change, negative = inhibition in test [9] (at 38 µM (top of the series)) is 8.31% (inactive). The call in [10], in test [4], in [11], in test [13], in [15] and in [16] was inactive. The molecule was called inactive in [17] and in [18]. In addition, the Potency result in test [5], in test [12], in test [19], in [7] and in [8] was “inactive” each time.

In the case of `C/C(=C\[C@@H](N)C(=O)O)CP(=O)(O)O`, the Potency in test [2] and in test [3] was > 46 µM (inactive) throughout. Moreover, the outcome in [4] was inactive. In addition, the Potency result in test [7] and in [8] was “inactive” throughout.

`CN(C(=O)Cc1ccc(Cl)c(Cl)c1)[C@H](CN1CCCC1)c1ccccc1`: in test [2], the Potency is > 46 µM (inactive). In addition, the molecule was classed as inactive in [4]. The Potency result in [19], in [7] and in test [8] was “inactive” throughout.

As to `O=NN1CCCC1c1cccnc1` (stereo not given), the Potency result in [7] and in test [8] was “inactive” each time.

In the case of `NC(=NCCc1ccc(I)cc1)SCCCc1cnc[nH]1`, the Potency was 15.8 µM (active) in test [1] and > 46 µM (inactive) in test [2]. The molecule was classed as inactive in [4]. Also, the Potency entry in [6], in test [19], in test [7] and in test [8] was “inactive” each time.

Regarding `CN[C@@H]1C[C@H](c2ccc(Cl)c(Cl)c2)c2ccccc21`, the Potency in test [2] and in test [3] was > 46 µM (inactive) throughout. Moreover, the Potency entry in [19], in [7] and in test [8] was “inactive” each time.

As for `COC1=CC(=O)OC(/C=C/c2ccccc2)C1` (stereo not given), in test [9] (at 17.2 µM (top of the series)), the activity change, negative = inhibition is -0.501% (inactive). Besides, the molecule was classed as inactive in test [10]. Also, in test [2], the Potency was > 20.6 µM (inactive). The Potency entry in [7] and in [8] was “inactive” each time.
